POLI inh = DNA polymerase iota (human) inhibition | Potency, µM (top dose mostly 115 µM), without a hit: top-dose activity, negative = inhibition, usual class: inhibitors | Q9UNA4 | Pol iota fluorescent replication assay, 10 min | 390,000 tested, 1% active
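Fluorescent replication assay read twice, at 0 min and 10 min after adding 50 nM (final) substrate. Enzyme (10 nM) and compounds were first incubated 15 min at room temperature; enzyme-free buffer wells were negative controls.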
Pol beta inh = DNA polymerase beta (human) inhibition; Pol beta primer extension/strand displacement, fluorescence kinetic; 340,000 tested, 1.3% active; P06746; Potency, µM (series often up to 114 µM), without a hit: top-dose activity change, negative = inhibition, usual class: inhibitors; further: on the % scale 0 is the no-effect control and ±100 the full control effect
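Pol beta (10 nM) was preincubated with compound for 15 min at room temperature. The reaction was then started with 50 nM substrate and read immediately and after a further 10 min at room temperature.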
POLK inh = blocks human DNA polymerase kappa activity | 400,000 tested, 0.53% active | Potency, µM (top dose mostly 107 µM), for inactives: at the highest dose activity, negative = inhibition, usual class: inhibitors | purified Pol kappa, fluorescent DNA synthesis assay, 10 min | AID 588579; further: on the % scale 0 is the no-effect control and ±100 the full control effect
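Fluorescent qHTS in 1536-well format: enzyme (10 nM) and compound sat 15 min at room temperature before 50 nM substrate (final) was added. Signal taken at 0 and 10 min; no-enzyme buffer wells were negative controls.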
L3MBTL1 inh-1 = L3MBTL1 (human) inhibition; Q9Y468; AlphaScreen L3MBTL1–H3K9me1 peptide binding; Potency, µM (titrated, usually from 57.1 µM), for inactives: at the top dose activity, negative = inhibition, most hits filed as inhibitors; 230,000 tested, 0.66% active; AID 485360; further: on the % scale 0 is the no-effect control and ±100 the full control effect; nearly all actives have a fitted effect of over 60% in size
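Displacement of a biotinylated histone H3(1-15) peptide monomethylated at Lys9 (75 nM) from L3MBTL1 (50 nM) was measured by AlphaScreen after a 30 min room-temperature compound incubation; cefsulodin titration served as intraplate control.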
Pol eta inh = DNA polymerase eta (human) inhibition; Q9Y253; recombinant Pol eta, fluorescent DNA replication assay; Potency, µM (series often up to 114 µM), inactives show at the highest dose activity change, negative = inhibition, actives largely listed as inhibitors; 390,000 tested, 1.2% active; further: on the % scale 0 is the no-effect control and ±100 the full control effect
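Pol eta at 10 nM preincubated with compounds 15 min at room temperature; reaction started with fluorescent substrate (50 nM final) and read kinetically at 0 and 10 min.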
L3MBTL1 inh-2 = validation of human L3MBTL1 methyl-lysine binding inhibitors; shares compounds with L3MBTL1 inh-1; L3MBTL1 methyl-lysine binding inhibition, biochemical qHTS; Potency, µM, usual class: inhibitors; 500 tested, 91% active; further: nearly all actives have a fitted effect of over 70% in size
AlphaScreen ctr2 = AlphaScreen signal inhibition, L3MBTL1 hit counter-screen; shares compounds with L3MBTL1 inh-1; AlphaScreen counterscreen, signal inhibition; Potency, µM (highest dose often 57.1 µM), inactives show at the top dose activity change, negative = inhibition, usual class: inhibitors; 500 tested, under 10 active; further: 0% is about no effect
* marks the source's active call; other numbers are inactive results; ? = inconclusive; nt = no result shown; [ ] = remark or other dose. Most compounds without a hit are left out; they make up all but 2.4% or so of the library. The call rests on the fitted dose curve; in most records, active means well fitted curve in the direction sought with a large enough effect; inconclusive means small, poorly fitted or top-dose-only effect, or another doubt; inactive means no such curve, though single readings can be large; an effect the other way counts as inactive or inconclusive. Potency means the concentration at half of the fitted maximal effect.

SMILES	POLI inh	Pol beta inh	POLK inh	L3MBTL1 inh-1	Pol eta inh	L3MBTL1 inh-2	AlphaScreen ctr2
O=C(Nc1nc(-c2ccccn2)cs1)C1COc2ccccc2O1 (configuration not stated)	2%	1%	-1%	11µM*	-9%	12*	-65%
O=[N+]([O-])c1cc(F)c2cccnc2c1O	12%	?	8%	13µM*	-13%	6*	-60%
Cc1cnc(C(=O)N(CC(C)C)c2c(N)n(CC(C)C)c(=O)[nH]c2=O)cn1	19%	nt	-5%	-19%	-10%	nt	nt
CCc1ccc(NC(=O)CSc2cn(CC(=O)N3CCOCC3)c3ccccc23)cc1	29%	22%	0%	nt	-14%	nt	nt
O=C1C2C(c3ccccc3)CC=CC2C(c2ccc3ccccc3c2)N1Cc1ccccc1 (configuration not stated)	?	nt	-4%	nt	nt	nt	nt
CCOc1ccccc1N1CCN(CC(=O)N(C2CCCC2)C2CCS(=O)(=O)C2)CC1 (configuration not stated)	-17%	nt	-12%	6%	-10%	nt	nt
O=C(Oc1c(CN2CCOCC2)cc(Cl)c2cccnc12)c1ccccc1F	132%	7%	0%	14µM*	-20%	27*	2%
O=C(O)/C=C/c1nc(-c2ccccc2)n2ccccc12	?	?	-37%	18µM*	?	?	-15%
COc1ccc(C2CC(=O)Nc3ccccc3S2(=O)=O)cc1OC (configuration not stated)	?	?	?	11µM*	?	?	1%
Cc1ccc(C2C=C(c3ccccc3)Nc3nc(NS(=O)(=O)c4ccccc4)nn32)cc1 (configuration not stated)	-2%	18%	2%	nt	?	nt	nt
Cc1c(C(=O)OCc2ccccc2)[nH]c2c1C(=O)CC(c1ccco1)C2 (configuration not stated)	-93%	11µM*	?	25µM*	22µM*	15*	10%
CC(=O)c1ccc(NC(=O)CC2Nc3cccc4cccc(c34)NC2=O)cc1 (configuration not stated)	?	?	?	3.5µM*	-1%	27*	?
Cc1nnc(NC(=O)CCC(=O)NCc2cccs2)s1	-5%	-1%	-3%	-8%	3%	nt	nt
CN(C)c1ncc2ncc(=O)n(Cc3ccc(F)cc3)c2n1	nt	nt	-15%[60.1 µM]	nt	nt	nt	nt
Cc1ccc(/C=C2\SC(=S)N(C3CCS(=O)(=O)C3)C2=O)o1 (configuration not stated)	?	32µM*	?	25µM*	25µM*	21*	-4%
O=c1[nH]c(SCc2c(F)cccc2Cl)nc2c1CCC2	24%	17%	-7%	nt	nt	nt	nt
O=c1nc(/C=C/c2ccc(O)c(O)c2)oc2ccccc12	?	-93%	?	28µM*	?	1.9*	-2%
N#Cc1nc(COc2ccccc2Cl)oc1N1CCCC1	49%	-18%	-2%	28µM*	-24%	?	?
O=C(O)c1cc(C(=O)O)cc(-c2ccc(/C=c3/sc4nc5ccccc5n4c3=O)o2)c1	10µM*	4.5µM*	18µM*	1.8µM*	3.5µM*	3.4*	-5%
CC(=O)Oc1cc2cccc(OC(C)=O)c(=O)c2c(OC(C)=O)c1OC(C)=O	1µM*	0.18µM*	1µM*	0.35µM*	10µM*	1.5*	-11%
O=C(O)c1ccccc1O	3%	15%	-1%	15%	-16%	nt	nt
CCN(CC(=O)Nc1ccc(NC(C)=O)cc1)C(=O)c1cccc(-n2cccc2)c1	56µM*	nt	-42%	28µM*	?	21*	9%
CCN(N=O)c1ccc(/C=C2\C=Cc3ccccc32)cc1	49%	nt	9%	nt	nt	nt	nt
C=CCn1c(COc2ccc(F)cc2)nnc1SCC(=O)NC1CCCC1	22%	nt	4%	2%	-10%	nt	nt
Cc1c(Cl)cccc1NC(=O)C(CCS(C)(=O)=O)N1Cc2ccccc2C1=O (configuration not stated)	9%	-1%	-13%	nt	-3%	nt	nt
SMILES	POLI inh	Pol beta inh	POLK inh	L3MBTL1 inh-1	Pol eta inh	L3MBTL1 inh-2	AlphaScreen ctr2
O=C(CSc1nnc(C2COc3ccccc3O2)o1)Nc1nccs1 (configuration not stated)	41%	-3%	7%	22µM*	-6%	?	13%
O=C(O)c1ccc2c3n(nc2c1)-c1ccc(Cl)cc1CO3	16µM*	20µM*	32µM*	5µM*	4%	21*	-4%
CCc1ccccc1NC(=O)c1cc2nc(-c3ccc(Br)cc3)cc(C(F)(F)F)n2n1	7%	1%	-3%[60.1 µM]	nt	7%	nt	nt
COC(=O)\C(C(C)=O)=C(/C=C/C=C/N(C)C)N(C)C	?	22µM*	?	14µM*	14µM*	6.7*	19%
Cc1cc2c(c(=O)o1)C(c1ccc([N+](=O)[O-])o1)C(C#N)=C(N)O2 (configuration not stated)	20µM*	?	79µM*	32µM*	-3%	?	9%
Cc1ccnc(NC(c2cccnc2)c2ccc3cccnc3c2O)c1 (configuration not stated)	56%	-1%	-1%	13µM*	-20%	11*	-91%
COc1ccccc1CNC(=O)CCCn1c(=O)c2ccccc2n(Cc2ccc(F)cc2)c1=O	5%	-2%	3%	nt	-9%	nt	nt
Cc1cc(C)c2c(n1)NCCC2	-13%	nt	7%	nt	nt	nt	nt
CCOc1ccc(-n2c(SCC(=O)N3CCc4ccccc43)nc3c([nH]c4ccccc43)c2=O)cc1	-4%	56%	-4%[60.1 µM]	nt	7%	nt	nt
COc1cc(C(c2c(C)[nH][nH]c2=O)c2c(C)[nH][nH]c2=O)cc(Cl)c1O	0%	3%	2%	nt	-9%	nt	nt
CCCCN(C(=O)c1cccc(-n2cccc2)c1)c1c(N)n(Cc2ccccc2)c(=O)[nH]c1=O	nt	nt	nt	20µM*	nt	4.2*	-29%
O=C(O)c1cccc(S(=O)(=O)Nc2cccc(S(=O)(=O)N3CCCC3)c2)c1	-17%	nt	-13%	5%	?	nt	nt
COc1cccc(=O)c2c(C)n(-c3ccc(C(=O)O)cc3)c(C)c12	16µM*	16µM*	50µM*	25µM*	13µM*	21*	-15%
CC(C)C(CCNC(=O)CN1C(=O)c2ccccc2C1=O)c1ccco1 (configuration not stated)	14%	79%	2%	nt	-5%	nt	nt
